Source: PubChem BioAssay (NCATS)
Results filed as inconclusive are left out. Entries that show only a call come without a potency. Active and inactive are the calls of the source. Unless noted, the call rests on the fitted dose curve; in most records, active means well fitted inhibition curve with a large enough effect; inconclusive means small, poorly fitted or top-dose-only effect; inactive means flat fitted curve, though single readings scatter.

Legend:
3D7 = experiment: qHTS profiling for inhibitors of Plasmodium falciparum proliferation (AID 504749); further: nearly all actives have a fitted effect of over 60% in size; further: potency means the concentration at half of the fitted maximal effect; details: P. falciparum in erythrocytes, SYBR Green DNA, 72 h; series mostly up to 28.7 µM
Summary of the method: (§1)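 Three-day growth assay of blood-stage parasites in erythrocytes (0.3% parasitemia, 2.5% hematocrit) at 37 C, 5% CO2, quantified by SYBR Green DNA staining after overnight detergent lysis.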

CP185 = experiment: as above; details: P. falciparum in erythrocytes, SYBR Green DNA, 72 h; series mostly up to 28.7 µM
Summary of the method: as §1

CP203 = experiment: as above; details: P. falciparum in erythrocytes, SYBR Green DNA, 72 h; series mostly up to 28.7 µM
Summary of the method: as §1

CP211 = experiment: as above; details: P. falciparum in erythrocytes, SYBR Green DNA, 72 h; series mostly up to 28.7 µM
Summary of the method: as §1

CP217 = experiment: as above; details: P. falciparum in erythrocytes, SYBR Green DNA, 72 h; series mostly up to 28.7 µM
Summary of the method: as §1

CP250 = experiment: as above; details: P. falciparum in erythrocytes, SYBR Green DNA, 72 h; series mostly up to 28.7 µM
Summary of the method: as §1

CP252 = experiment: as above; details: P. falciparum in erythrocytes, SYBR Green DNA, 72 h; series mostly up to 28.7 µM
Summary of the method: as §1

CP256 = experiment: as above; details: P. falciparum in erythrocytes, SYBR Green DNA, 72 h; series mostly up to 28.7 µM
Summary of the method: as §1

CP262 = experiment: as above; details: P. falciparum in erythrocytes, SYBR Green DNA, 72 h; series mostly up to 28.7 µM
Summary of the method: as §1

CP265 = experiment: as above; details: P. falciparum in erythrocytes, SYBR Green DNA, 72 h; series mostly up to 28.7 µM
Summary of the method: as §1

CP291 = experiment: as above; details: P. falciparum in erythrocytes, SYBR Green DNA, 72 h; series mostly up to 28.7 µM
Summary of the method: as §1

CP305 = experiment: as above; details: P. falciparum in erythrocytes, SYBR Green DNA, 72 h; series mostly up to 28.7 µM
Summary of the method: as §1

CP315 = experiment: as above; details: P. falciparum in erythrocytes, SYBR Green DNA, 72 h; series mostly up to 28.7 µM
Summary of the method: as §1

CP335 = experiment: as above; details: P. falciparum in erythrocytes, SYBR Green DNA, 72 h; series mostly up to 28.7 µM
Summary of the method: as §1

DIV30 = experiment: as above; details: P. falciparum in erythrocytes, SYBR Green DNA, 72 h; series mostly up to 28.7 µM
Summary of the method: as §1

ECU = experiment: as above; details: P. falciparum in erythrocytes, SYBR Green DNA, 72 h; series mostly up to 28.7 µM
Summary of the method: as §1

HB3 = experiment: as above; details: P. falciparum in erythrocytes, SYBR Green DNA, 72 h; series mostly up to 28.7 µM
Summary of the method: as §1

N140 = experiment: as above; details: P. falciparum in erythrocytes, SYBR Green DNA, 72 h; series mostly up to 28.7 µM
Summary of the method: as §1

TAB113 = experiment: as above; details: P. falciparum in erythrocytes, SYBR Green DNA, 72 h; series mostly up to 28.7 µM
Summary of the method: as §1

[1] = S16 Schwann cell PMP22 intronic element beta-lactamase assay (AID 624044; calls by dose curve; further: nearly all actives have a fitted effect of over 15% in size); details: S16 rat Schwann cells, PMP22 element beta-lactamase FRET, 24 h; ratio activity, negative = inhibition: at 38.3 µM (top of the series)
Summary of the method: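 Rat S16 Schwann cells with beta-Lac driven by a PMP22 intronic element, compound-treated 24 h at 37 °C. LiveBLAzer FRET B/G read: 460 nm normalized to potassium clavulanate vs DMSO; 535 nm FRET as viability; concentration-effect curves classified.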

Compound | Potency (3D7) | Potency (CP185) | Potency (CP203) | Potency (CP211) | Potency (CP217) | Potency (CP250) | Potency (CP252) | Potency (CP256) | Potency (CP262) | Potency (CP265) | Potency (CP291) | Potency (CP305) | Potency (CP315) | Potency (CP335) | Potency (DIV30) | Potency (ECU) | Potency (HB3) | Potency (N140) | Potency (TAB113) | Potency [1]
C=C1Nc2ccccc2C(=O)N1c1ccccc1C | inactive | inactive | inactive | inactive | inactive | inactive | inactive | inactive | inactive | inactive | inactive | inactive | inactive | inactive | inactive | inactive | inactive | inactive | inactive | 
Cc1cc(C)cc(C(=O)OC2CC3CCC(C2)N3C)c1 (stereo unspecified) | inactive | inactive | inactive | inactive | inactive | inactive | inactive | inactive | inactive | inactive | inactive | inactive | inactive | inactive | inactive |  | inactive | inactive | inactive | 
CC1(C)[C@@H](C=C(Cl)Cl)[C@@H]1C(=O)OCc1c(F)c(F)cc(F)c1F | inactive | inactive | inactive | inactive | inactive | inactive | inactive | inactive | inactive | inactive | inactive | inactive | inactive | inactive | inactive | inactive | inactive | inactive | inactive | inactive
OCC(O)[C@H]1O[C@@H]2O[C@H](C(Cl)(Cl)Cl)O[C@@H]2[C@H]1O (stereo partly specified) | inactive | inactive | inactive | inactive | inactive | inactive | inactive | inactive | inactive | inactive | inactive | inactive | inactive | inactive | inactive | inactive | inactive | inactive | inactive | inactive
CN1C2CCC1C(C(=O)O)C(OC(=O)c1ccccc1)C2 (stereo unspecified) | inactive | inactive | inactive | inactive | inactive | inactive | inactive | inactive | inactive | inactive | inactive | inactive | inactive | inactive | inactive | inactive | inactive | inactive | inactive | inactive
C=CC[N+]1(C)CCC23c4c5ccc(O)c4O[C@H]2C(=O)CC[C@@]3(O)C1C5 (stereo partly specified) | inactive | inactive | inactive | inactive | inactive | inactive | inactive | inactive | inactive | inactive | inactive | inactive | inactive | inactive | inactive | inactive | inactive | inactive | inactive | inactive
[S]=[Sb][S][Sb]=[S] | inactive | inactive | inactive | inactive | inactive | inactive | inactive | inactive | inactive | inactive | inactive | inactive | inactive | inactive | inactive | inactive | inactive | inactive | inactive | inactive
C[C@@H]1CC[C@H]2[C@@H](C)C(=O)O[C@@H]3OC4(C)CC[C@@H]1C32OO4 (stereo partly specified) | 7.9 nM (active) | 8.9 nM (active) | 13.5 nM (active) | 16.9 nM (active) | 10 nM (active) | 14.1 nM (active) | 10 nM (active) | 10 nM (active) | 13.5 nM (active) | 7.9 nM (active) | 10.7 nM (active) | 13.5 nM (active) | 23.9 nM (active) | 6.7 nM (active) | 8.5 nM (active) | 5.6 nM (active) | 8.9 nM (active) | 5.6 nM (active) | 5.6 nM (active) | inactive
CCOC(=O)/C=C(C)/C=C/CC(C)CCCC(C)C (stereo unspecified) | inactive | inactive | inactive | inactive | inactive | inactive | inactive | inactive | inactive | inactive | inactive | inactive | inactive | inactive | inactive | inactive | inactive | inactive | inactive | inactive
CCCCCc1cc(O)c2c(c1)OC(C)(C)C1CC=C(C)CC21 (stereo unspecified) | 2820 nM (active) | 6310 nM (active) | 2130 nM (active) | 5360 nM (active) | 2240 nM (active) | 7080 nM (active) | 3160 nM (active) | 11200 nM (active) | 4260 nM (active) | 3550 nM (active) | 6750 nM (active) | 12000 nM (active) | 4260 nM (active) | 3380 nM (active) | 2390 nM (active) | 2000 nM (active) | 5010 nM (active) | 1120 nM (active) | 2000 nM (active) | 
CCCCCC(O)C1C(=O)OC(C)C(O)\C=C/C=C\C=C/C=C\C=C(\C)C(O)C(O)C(O)CC(O)CC(O)CC(O)CC(O)CC1O (stereo unspecified) | inactive | inactive | inactive | inactive | inactive | inactive | inactive | inactive | inactive | inactive | inactive | inactive | inactive | inactive | inactive | inactive | inactive | inactive | inactive | 
CC1(C)S[C@@H]2[C@H](N)C(=O)N2C1C(=O)O (stereo partly specified) | inactive | inactive | inactive | inactive | inactive | inactive | inactive | inactive | inactive | inactive | inactive | inactive | inactive | inactive | inactive | inactive | inactive | inactive | inactive | 
C[C@]12C=CC(=O)C=C1CC[C@@H]1C2CC[C@]2(C)OC(=O)CCC12 (stereo partly specified) | inactive | inactive | inactive | inactive | inactive | inactive | inactive | inactive | inactive | inactive | inactive | inactive | inactive | inactive | inactive | inactive | inactive | inactive | inactive | inactive
CCCN1CCCC2Cc3nc(N)ncc3CC21 (stereo unspecified) | inactive | inactive | inactive | inactive | inactive | inactive | inactive | inactive | inactive | inactive | inactive | inactive | inactive | inactive | inactive | inactive | inactive | inactive | inactive | inactive
CC1OC(O[C@H]2C[C@@H](O)[C@]3(CO)[C@@H]4C(CC[C@]3(O)C2)[C@@]2(O)CC[C@H](C3=CC(=O)OC3)[C@@]2(C)C[C@H]4O)C(O)C(O)C1O (stereo partly specified) | inactive | inactive | inactive | inactive | inactive | inactive | inactive | inactive | inactive | inactive | inactive | inactive | inactive | inactive | inactive | inactive | inactive | inactive | inactive | inactive
OC[C@@H](O)[C@H]1O[C@@H]2OC(C(Cl)(Cl)Cl)O[C@H]2[C@H]1O (stereo partly specified) | inactive | inactive | inactive | inactive | inactive | inactive | inactive | inactive | inactive | inactive | inactive | inactive | inactive | inactive | inactive | inactive | inactive | inactive | inactive | inactive
NC(Cc1ccc(Oc2cc(I)c(O)c(I)c2)c(I)c1)C(=O)O (stereo unspecified) | inactive | inactive | inactive | inactive | inactive | inactive | inactive | inactive | inactive | inactive | inactive | inactive | inactive | inactive | inactive | inactive | inactive |  | inactive | inactive
C#CC1(O)C=CC2C3CCC4=CC(=O)CCC4C3CCC21CC (stereo unspecified) |  |  |  |  | inactive |  | inactive |  |  |  | 15100 nM (active) |  |  |  |  | inactive | 10000 nM (active) | inactive |  | inactive
C[C@]12CCC3C(CCC4=C(Cl)C(=O)CC[C@@]43C)C1CCC2O (stereo partly specified) | inactive | inactive | inactive | inactive | inactive | inactive | inactive | inactive | inactive | inactive | inactive | inactive | inactive | inactive | inactive | inactive | inactive | inactive | inactive | 
CCC(=O)OC1(c2ccccc2)CCN(C)CC1C (stereo unspecified) | inactive |  |  | inactive |  |  |  |  | inactive |  |  |  | inactive |  | inactive | inactive | inactive |  |  | inactive
C[C@]12CC[C@H]3[C@@H](CC[C@@]45O[C@@H]4C(=O)C(C#N)C[C@]35C)[C@@H]1CC[C@@H]2O (stereo partly specified) | inactive |  | inactive | inactive |  |  |  |  | inactive |  | inactive | inactive | inactive | inactive | inactive |  | inactive |  |  | inactive
O=C1CC2OCC=C3CN4CCC56c7ccccc7N1C5[C@H]2[C@H]3C[C@H]46 (stereo partly specified) (tested in a mixture with another compound) |  | inactive |  | inactive | inactive | inactive | inactive | inactive |  | inactive | inactive |  | inactive | inactive |  |  |  | inactive | inactive | inactive
CCCC(C)C1(CC)C(=O)NC(=S)NC1=O (stereo unspecified) | inactive | inactive | inactive | inactive | inactive | inactive | inactive | inactive | inactive | inactive | inactive | inactive | inactive | inactive | inactive | inactive | inactive | inactive | inactive | inactive
CC12CCC3C4CCC(=O)C(O)=C4CCC3C1CCC2OC(=O)CCC1CCCC1 (stereo unspecified) | inactive | inactive | inactive | inactive | inactive | inactive | inactive | inactive | inactive | inactive | inactive | inactive | inactive | inactive | inactive | inactive | inactive | inactive | inactive | inactive
